Six1-Eya2 blk: Six1/Eya2 interaction inhibition. actives 0.56% (n = 360,000). AlphaScreen GST-Six1/His-Eya2 binding, biochemical; hits give low values. Q15475+O00167. activity change, % (no concentration beside the values); in the data active = activity change below about -65%; inconclusive = mostly about -30% to -63%; note: % is set by controls: 0 for no effect and ±100 for the full control effect
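AlphaScreen luminescence read after one hour at 37 °C in darkness. Pin-transferred compounds met GST-Six1 and His-Eya2 protein (5X stock 250 nM/500 nM) plus glutathione donor and Ni-chelate acceptor beads (5X, 50 ug/mL).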
CtBP-E1A inh: inhibitors of CtBP/E1A interaction; activity change, % (test concentration not listed); actives 0.49% (n = 340,000); AlphaScreen GST-E1A/His-CtBP binding, 1536-well; hits give low values; in the data active = activity change below about -65%; inconclusive = mostly about -30% to -63%; note: % is set by controls: 0 for no effect and ±100 for the full control effect
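Protein mix (5X: 125 nM each GST-E1A, His-CtBP) was incubated with pinned compound 2 h at 37 deg C in dark, in 50 mM Tris pH 8.0 buffer with 300 mM NaCl. Glutathione donor and nickel acceptor beads followed; AlphaScreen signal read after 1 h.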
JMJD2A Tudor inh: inhibitors of human JMJD2A Tudor domain; AlphaScreen JMJD2A-Tudor / H3K4me3 peptide binding; Potency, µM (series often up to 114 µM), for inactives: at the top dose activity change, negative = inhibition, actives largely listed as inhibitors; actives 4.4% (n = 390,000); note: potency is the fitted concentration of half-maximal effect; % is set by controls: 0 for no effect and ±100 for the full control effect; nearly all actives have a fitted effect of over 50% in size
HP1b chromo inh: blocks HP1-beta chromodomain binding to methylated histone tails; P83916; AlphaScreen HP1-beta / biotin-H3K9me3 peptide binding; Potency, µM (doses to about 114 µM), for the others: top-dose activity change, negative = inhibition, usual class: inhibitors; actives 0.56% (n = 390,000); AID 540317; note: potency is the fitted concentration of half-maximal effect; nearly all actives have a fitted effect of over 70% in size
Target sequence (P83916 whole entry, looked up): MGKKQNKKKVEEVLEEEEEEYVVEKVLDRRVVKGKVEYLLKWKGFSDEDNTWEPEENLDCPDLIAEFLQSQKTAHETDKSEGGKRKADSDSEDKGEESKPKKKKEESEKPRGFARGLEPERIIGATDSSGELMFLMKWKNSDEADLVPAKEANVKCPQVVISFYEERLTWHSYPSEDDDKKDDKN
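Compound inhibition of the preformed complex between 50 nM HP1-beta and 50 nM biotinylated H3K9me3 peptide was read by AlphaScreen. Buffer was PBS pH 7.4 with 0.01% Tween-20. Incubations ran 30 min at room temperature, with 10 ug/mL donor/acceptor beads.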
G9a inh: G9a (human) methyltransferase inhibition; Q96KQ7; G9a H3K9 monomethylation, AlphaScreen, 2 h; Potency, µM (doses to about 102 µM), for the others: top-dose activity, negative = inhibition, usual class: inhibitors; actives 8.8% (n = 350,000); AID 504332; note: potency is the fitted concentration of half-maximal effect; % is set by controls: 0 for no effect and ±100 for the full control effect; nearly all actives have a fitted effect of over 75% in size
Target sequence (Q96KQ7 913-1193 limits assumed): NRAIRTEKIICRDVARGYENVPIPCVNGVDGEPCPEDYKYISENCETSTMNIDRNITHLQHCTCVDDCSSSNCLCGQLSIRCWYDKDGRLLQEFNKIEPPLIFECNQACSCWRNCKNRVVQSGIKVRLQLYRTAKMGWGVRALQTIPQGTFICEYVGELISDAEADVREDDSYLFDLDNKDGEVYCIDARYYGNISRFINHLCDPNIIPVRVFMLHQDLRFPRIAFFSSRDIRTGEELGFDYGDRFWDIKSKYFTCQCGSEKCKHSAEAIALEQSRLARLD
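Methyltransferase reactions run at room temperature for 2 h (20 nM enzyme, 500 nM biotin-H3K9 peptide, 20 uM SAM) after a 15 min compound preincubation; product detected by AlphaScreen beads and anti-H3K9me1 antibody.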
BAZ2B block: blocks human BAZ2B | Q9UIF8 | AlphaScreen BAZ2B-H3K14Ac peptide displacement | Potency, µM (doses to about 114 µM), without a hit: at the highest dose activity change, negative = inhibition, most hits filed as inhibitors | actives 4.4% (n = 360,000) | AID 504333; note: potency is the fitted concentration of half-maximal effect; % is set by controls: 0 for no effect and ±100 for the full control effect; nearly all actives have a fitted effect of over 60% in size
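AlphaScreen luminescence quantifies BAZ2B engagement of H3K14Ac peptide; the protein and biotinylated peptide are both at 50 nM final, buffer PBS pH 7.4 with 0.01% Tween-20, all steps at room temperature.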
An asterisk follows results filed as active; u = inconclusive; x = no result given; [ ] = remark or other dose. A selection: hits, their analogues and other compounds. The true share with any hit is near 10%. Unless noted, calls come from the whole dose curve; as a rule, active = well fitted inhibition curve with a large enough effect; inconclusive = small, poorly fitted or top-dose-only effect; inactive = no such curve, though single readings can be large or run the other way.

SMILES | Six1-Eya2 blk | CtBP-E1A inh | JMJD2A Tudor inh | HP1b chromo inh | G9a inh | BAZ2B block
O=C(NCCCN1CCCC1)c1ccc(Cn2c(=S)[nH]c3ccc(Br)cc3c2=O)cc1 | x | x | x | x | 22µM* | -26%
COc1ccc2[nH]c(=O)c(CNc3cccc(C)c3)cc2c1 | -13 | -2 | -18% | 24% | u | -7%
CCc1cccc(NC(=O)COC(=O)c2cc([N+](=O)[O-])ccc2N2CCOCC2)c1 | -16 | -1 | u | -5% | u | -34%
COc1ccc(C(CNC(=O)Cn2c(=O)oc3ccccc32)N(C)C)cc1 (stereo not given) | -4 | 1 | -6% | 35% | 8.9µM* | -29%
Cc1ccc(C)c(NS(=O)(=O)c2cc(C(=O)NCCC3=CCCCC3)ccc2C)c1 | 2 | -1 | -15% | 24% | 14%[59 µM] | 10%
CC1(CCBr)C(=O)N(c2ccccc2)c2ccccc21 (stereo not given) | 0 | 16 | 17% | 63% | -1%[0.501 µM] | -37%
CC1=C(C(=O)OCc2ccccc2)C(c2ccccc2Cl)NC(=O)N1CCCC(=O)O (stereo not given) | 3 | -2 | -1% | 31% | -11% | -33%
CCc1nnc(NS(=O)(=O)c2ccc(NC(=S)NC(=O)/C=C/c3ccc(F)cc3)cc2)s1 | -12 | u | 56µM* | u | 89µM* | 50µM*
Cc1ccc(NC2CCCN(C(=O)c3ccccc3N3CCOCC3)C2)cc1C (stereo not given) | -2 | -1 | -21% | 27% | u | -33%
CN1CCC(=NNC(=O)C(=O)Nc2cccc(Br)c2)CC1 | -2 | -18 | 22µM* | 5% | -5%[59 µM] | -27%
Cc1ccc(-c2nc(C)c(CCNC(=O)C(=O)Nc3cc(C)ccc3C)s2)cc1 | x | x | -17% | 13%[57 µM] | 5%[59 µM] | 2%
COCCn1nnnc1C(c1ccc(Cl)cc1)N1CCN(C(=O)c2ccco2)CC1 (stereo not given) | 0 | -10 | 45µM* | 42% | 56µM* | -2%
COc1ccc(NC(=O)c2c(NC(=O)CNCC(C)C)sc3c2CCC3)c(OC)c1 | -2 | -1 | -14% | 20% | x | 1%
COc1ccc(NC(=O)COC(=O)c2ccccc2SCC(=O)N2CCCC2)cc1 | -5 | 6 | 4% | 29% | 40µM* | 4%
O=C(O)c1cc(N(Cc2ccccc2O)Cc2cc(O)ccc2O)ccc1O | x | x | x | x | 2.2µM* | x
CCCCC1=CC2=CC(=O)C(C)(OC(=O)C3CCCC3)C(=O)C2=CO1 (stereo not given) | -3 | x | 79µM* | u | u | 50µM*
O=S(=O)(c1cccc2cccnc12)N1CCCc2ccccc21 | 3 | 0 | -19% | 16% | 2% | -13%
COc1cc(NC(=O)c2cccs2)c(OC)cc1NC(=O)c1cccs1 | -23 | -18 | -8% | 18% | x | x
COc1ccc(Nc2nc3ccccc3nc2NS(=O)(=O)c2ccc(Cl)cc2)cc1OC | x | x | -26% | -4% | -5%[59 µM] | u
Cc1[nH]n(-c2ccc(Cl)cc2)c(=O)c1C=Nc1ccc(S(=O)(=O)N2CCOCC2)cc1 | -25 | u | -29% | -6% | 50µM* | -34%
O=C(CN1C(=O)c2ccccc2C1=O)Nc1ccc(N2CCOCC2)cc1 | 8 | -4 | -13% | 7% | u | x
CN(C)C(=S)c1ccc(N(C)C)cc1 | 1 | 2 | -22% | u | 7.9µM* | u
O/N=C1/CCCCC1c1ccccn1 (stereo not given) | -11 | -1 | 32µM* | 23% | u | 50µM*
Cc1ccccc1CSc1nnc(-c2cccs2)n1Cc1ccco1 | -6 | -7 | -33% | 20% | -32%[0.0925 µM] | u
O=[N+]([O-])c1ccc(Nc2ccc(N3CCOCC3)cc2)c([N+](=O)[O-])c1 | -5 | -2 | u | 32µM* | 22µM* | 11µM*
